This passage reports growth results from PubChem BioAssay (NCI).

Compounds without any hit were thinned out: in the full panel of roughly 83,000, 20% have a hit.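 Results are percent growth after 48 hours of single-concentration exposure. 100 means growth as in untreated cells, lower positive values show inhibition; negative values down to -100 show cell death.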 Unmarked numbers belong to inactive results. The source made the active and inactive calls. Rule for the calls: active = growth percent below 10; inactive = the rest.

Test systems include DU-145 prostate; K-562 leukemia; MALME-3M melanoma; MDA-MB-231 breast; RXF 393 renal; SF-268 CNS; SF-295 CNS; SF-539 CNS; UACC-257 melanoma; M14 melanoma; HCT-15 colon; HT29 colon; SNB-75 CNS; SNB-19 CNS; U251 CNS; PC-3 prostate; SK-MEL-5 melanoma; UACC-62 melanoma; LOX IMVI melanoma; SK-MEL-28 melanoma.
Common to all, as to experiment: NCI-60 one-dose screen, 48 h (100 = growth as untreated, 0 = no growth, -100 = all killed)
Common to all, as to details: 10 µM unless noted

Take `Clc1cccc(/C=N/Nc2nc(N/N=C/c3cccc(Cl)c3)nc(N3CCCCC3)n2)c1`: the growth in the assay with DU-145 prostate is 94.6%; with K-562 leukemia, 83%; with MALME-3M melanoma, 109%; in the assay with MDA-MB-231 breast it was 116%; in the assay with RXF 393 renal it was 93.4%; in the assay on SF-268 CNS, 92%. Moreover, the growth with SF-295 CNS is 93%; in the assay with SF-539 CNS, 105%; in the assay with UACC-257 melanoma, 111%; in the assay on M14 melanoma, 95.3%; in the assay on HCT-15 colon it was 79.8%; in the assay with HT29 colon, 85.6%. Further, the growth was 102% in the assay on SNB-75 CNS; 98.6% in the assay with SNB-19 CNS; 91.7% in the assay with U251 CNS; 76% in the assay on PC-3 prostate; 80.6% with SK-MEL-5 melanoma; 79.2% in the assay with UACC-62 melanoma. The values for the growth in the assay with LOX IMVI melanoma and with SK-MEL-28 melanoma were 105% and 96.2%, respectively.

`O=C(COc1ccc(/C=C2\C(=O)Nc3ccc(Cl)cc32)cc1)Nc1ccc(Cl)cc1`: the growth in the assay on DU-145 prostate was 53.7%; in the assay with K-562 leukemia it was 28.2%; in the assay with MALME-3M melanoma, 81.2%; in the assay with MDA-MB-231 breast, 76.6%; in the assay on RXF 393 renal, 75.4%; with SF-268 CNS it was 51.1%. Also, the growth in the assay with SF-295 CNS was 59.2%; in the assay with SF-539 CNS it was 75.3%; with UACC-257 melanoma it was 82.5%; in the assay with M14 melanoma, 7.47% (active); with HCT-15 colon it was 42.1%; in the assay with HT29 colon it was 55.8%. In addition, the growth was 78.9% with SNB-75 CNS; 78.2% in the assay with SNB-19 CNS; 5.92% (active) with U251 CNS; 41.7% in the assay with PC-3 prostate; 78% in the assay with SK-MEL-5 melanoma; 27.8% with UACC-62 melanoma. The growth in the assay with LOX IMVI melanoma was 1.2% (active); in the assay with SK-MEL-28 melanoma, 78.6%.

With `N/C(=N\C(N)=N\c1nc2ccccc2s1)c1ccc(Cl)cc1`, the growth is 85.4% in the assay with DU-145 prostate; 86.9% in the assay on K-562 leukemia; 90.3% with MALME-3M melanoma; 79.5% in the assay on MDA-MB-231 breast; 92.6% in the assay on RXF 393 renal; 93% in the assay with SF-268 CNS. In addition, the growth is 44.5% with SF-295 CNS; 95.4% in the assay on SF-539 CNS; 105% in the assay with UACC-257 melanoma; 87.6% with M14 melanoma; 37.1% in the assay on HCT-15 colon; 98.4% with HT29 colon. Moreover, the growth in the assay on SNB-75 CNS is 99.1%; in the assay on SNB-19 CNS, 84%; in the assay with U251 CNS, 26.8%; in the assay with PC-3 prostate, 43.9%; with SK-MEL-5 melanoma, 99.7%; with UACC-62 melanoma, 81.9%. Also, the growth in the assay on LOX IMVI melanoma was 20.8%; with SK-MEL-28 melanoma it was 95.5%.

`CCOC(=O)c1cccnc1Nc1ccc(NC(=O)Nc2ccc(Cl)c(C(F)(F)F)c2)cc1`: the growth is 32.6% in the assay with DU-145 prostate; 13.4% with K-562 leukemia; 51.4% in the assay with MALME-3M melanoma; 95.8% in the assay on MDA-MB-231 breast; 93.7% with RXF 393 renal; 73.5% in the assay with SF-268 CNS. Moreover, the growth is 9.85% (active) with SF-295 CNS; 75.6% in the assay with SF-539 CNS; 58% in the assay with UACC-257 melanoma; 42.7% with M14 melanoma; 14.4% with HCT-15 colon; 36.1% in the assay on HT29 colon. Also, the growth is 106% with SNB-75 CNS; 49.3% in the assay on SNB-19 CNS; 30.1% with U251 CNS; 7.22% (active) in the assay with PC-3 prostate; 67.8% with SK-MEL-5 melanoma; 45.4% in the assay on UACC-62 melanoma. The growth in the assay on LOX IMVI melanoma is 22.5%; in the assay on SK-MEL-28 melanoma it was 43.7%.

Take `CCc1cc2c(cc1Cl)nc1c(=O)[nH]c(=O)nc-1n2CCOCC(C)C`: the growth with DU-145 prostate was 95%; in the assay on K-562 leukemia it was 42.1%; in the assay with MALME-3M melanoma it was 2.24% (active); in the assay on MDA-MB-231 breast, 55.8%; with RXF 393 renal, 80.5%; with SF-268 CNS, 80%. The growth with SF-295 CNS was 60%; in the assay on SF-539 CNS, 79.3%; in the assay with UACC-257 melanoma, 36.6%; in the assay with M14 melanoma it was 49.4%; in the assay on HCT-15 colon it was 47.4%; in the assay with HT29 colon, 24.3%. The growth with SNB-75 CNS is 92.5%; in the assay with SNB-19 CNS, 85%; with U251 CNS it was 73.9%; with PC-3 prostate, 68.9%; with SK-MEL-5 melanoma, 34.4%; in the assay with UACC-62 melanoma, 72.1%. The values for the growth in the assay with LOX IMVI melanoma and with SK-MEL-28 melanoma were 49.8% and 87%, respectively.

In the case of `NS(=O)(=O)c1cccc(Nc2nc(SCC(=O)c3ccc(Cl)cc3)nc3c2CCC3)c1`, the growth with DU-145 prostate is 97.6%; in the assay on K-562 leukemia, 90.2%; in the assay with MALME-3M melanoma, 96.4%; with MDA-MB-231 breast, 92.5%; in the assay on RXF 393 renal, 82.2%; with SF-268 CNS it was 82.8%. Also, the growth is 93.1% in the assay on SF-295 CNS; 88.3% with SF-539 CNS; 104% in the assay on UACC-257 melanoma; 101% with M14 melanoma; 96.7% in the assay on HCT-15 colon; 109% in the assay with HT29 colon. The growth is 87% in the assay with SNB-75 CNS; 62.5% with SNB-19 CNS; 63.9% in the assay on U251 CNS; 93.9% with PC-3 prostate; 94.9% in the assay on SK-MEL-5 melanoma; 97.1% in the assay on UACC-62 melanoma. Moreover, the growth is 86.2% with LOX IMVI melanoma and 104% in the assay on SK-MEL-28 melanoma.

Consider `CN1CCN(c2ccc(Nc3nc(NCCNC(=O)c4ccc(F)cc4)c4sccc4n3)cc2)CC1`, for which the growth in the assay with DU-145 prostate is 87.8%; in the assay with K-562 leukemia, 19.8%; in the assay with MALME-3M melanoma, -54.2% (active); in the assay with MDA-MB-231 breast it was 59.4%; with RXF 393 renal, 14.1%; in the assay on SF-268 CNS it was 73.8%. For the same molecule, the growth with SF-295 CNS is 61%; in the assay with SF-539 CNS, -64.7% (active); in the assay on UACC-257 melanoma it was 0.258% (active); in the assay on M14 melanoma, -10.1% (active); in the assay on HCT-15 colon, 28.2%; in the assay on HT29 colon, 32%. Further, the growth in the assay with SNB-75 CNS is 91.5%; in the assay on SNB-19 CNS, 91.8%; with U251 CNS, 37%; with PC-3 prostate, 72.2%; with SK-MEL-5 melanoma, 25.2%; in the assay on UACC-62 melanoma, 33.8%. In addition, the growth with LOX IMVI melanoma was 8.7% (active); in the assay with SK-MEL-28 melanoma, -8.89% (active).

Take `CCOC(=O)c1c(NC(=O)c2cccc(C(F)(F)F)c2)sc2c1CCC(=O)C2`: the growth with DU-145 prostate was 94.8%; in the assay on K-562 leukemia, 5.25% (active); in the assay with MALME-3M melanoma, 58.3%; with MDA-MB-231 breast, 55.2%; in the assay with RXF 393 renal, 25.6%; in the assay on SF-268 CNS, 27.7%. The growth with SF-295 CNS was 24.3%; in the assay with SF-539 CNS, -9.48% (active); with UACC-257 melanoma, 82.2%; with M14 melanoma it was 42.7%; with HCT-15 colon, 18.9%; in the assay with HT29 colon it was 65.4%. Further, the growth is 31.6% with SNB-75 CNS; 21.4% in the assay on SNB-19 CNS; 3.77% (active) in the assay with U251 CNS; 3.56% (active) in the assay on PC-3 prostate; 38% in the assay with SK-MEL-5 melanoma; 30.9% in the assay with UACC-62 melanoma. Further, the growth in the assay with LOX IMVI melanoma was 9.07% (active); in the assay on SK-MEL-28 melanoma, 89.2%.
